Experimental data: PubChem BioAssay (Tox21)
A number with no mark means an inactive call. Results filed as inconclusive are left out. Calls of active or inactive are those of the source. Unless noted, calls follow the shape of the dose curve; as a rule, active = well fitted curve in the direction sought with a large enough effect in the repeat runs; inconclusive = weak or mixed curves; inactive = no such curve, though single readings can be large; an effect the other way counts as inactive or inconclusive.

Assay: qHTS assay to identify small molecule agonists of the estrogen related receptor (ERR) signaling pathway from Tox21 library (AID 1224849; calls by dose curve; also: nearly all actives have a fitted effect of over 15% in size)
Settings: ERR reporter cell line, ONE-Glo luciferase, 18 h; at 92.4 µM (top of the series) unless noted
In short: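 We plated ERR reporter cells, waited 6 h, added compounds in DMSO by pin tool and incubated them 18 h at 37 C. ONE-Glo was then added and luminescence read after 30 min.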
% is scaled to controls: 0 for no effect and ±100 for the full control effect.

SMILES	activity change, positive = activation
O=C(Nc1ccccc1)c1ccccc1O	-30.7%
CN(C)C(=O)NC1(c2ccccc2)CCN(CC[C@@]2(c3ccc(F)c(F)c3)CN(C(=O)c3ccccc3)CCO2)CC1	-22.6%
CN1CCC(N(Cc2cccs2)c2ccccc2)CC1	0.685% [at 42.5 µM]
CCOC(=O)NCCOc1ccc(Oc2ccccc2)cc1	-42.2%
CN(C)CCCN1c2ccccc2Sc2ccccc21	7.95% [at 42.5 µM]
CN(C)c1ccc(C(c2ccccc2)c2ccc(N(C)C)cc2)cc1	-34.5%
COc1ccc(C(=O)c2ccc(OC)cc2O)c(O)c1	-2.18% (active)

Assay: qHTS RealTime-Glo MT Cell Viability Assay in HepG2 cells - 24 hour (AID 1224867); also: nearly all actives have a fitted effect of over 50% in size; also: potency is read from the fitted curve at half-maximal effect
Settings: RealTime-Glo luminescence; series mostly up to 76.8 µM; activity change, negative = cytotoxicity: at the top concentration
In short: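 Real-time, nonlytic viability: 600 HepG2 cells/well mixed with NanoLuc enzyme plus prosubstrate; 5 h settle, compound (DMSO) added by pintool; luminescence monitored over 40 h at 37 C.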

SMILES	activity change, negative = cytotoxicity	Potency
CCOc1ccc(N)c([N+](=O)[O-])c1	-10.9%	–
CN1CCC(=C2c3ccccc3Sc3ccccc32)CC1	-21.6% [at 35.3 µM]	–
CCCCc1nc2cccnc2n1Cc1ccc(-c2ccccc2-c2nnn[nH]2)cc1	-0.437%	–
OCCN1CCN(CCCN2c3ccccc3C=Cc3ccccc32)CC1	-1.99% [at 35.3 µM]	–
CC(=O)c1ccc2c(c1)N(CCCN(C)C)c1ccccc1S2	-9.89% [at 35.3 µM]	–
CCCCC/C=C\C/C=C\CCCCCCCC(=O)NC(C)c1ccccc1 (stereo unspecified)	-19.1% [at 35.3 µM]	–
Cc1c(N)cccc1[N+](=O)[O-]	-1.55%	–
C[C@H](CCC(=O)O)[C@H]1CC[C@H]2[C@@H]3CC[C@@H]4C[C@H](O)CC[C@]4(C)[C@H]3C[C@H](O)[C@]12C	1.3%	–
CCCCCCCCCCCCCCOS(=O)(=O)O	1.94%	–
CCCCCCCCCCCCCCCCOS(=O)(=O)O	-0.125% [at 35.3 µM]	–
CCOC(=O)COC(=O)c1cc(Oc2ccc(C(F)(F)F)cc2Cl)ccc1[N+](=O)[O-]	0.258%	–
CC(C)OC(=O)C(C)N(C(=O)c1ccccc1)c1ccc(F)c(Cl)c1 (stereo unspecified)	-16%	–
CCCCCCCCCCCCCCCCCCOS(=O)(=O)O	-6.91%	–
CCCCC(CC)CN1C(=O)C2C3C=CC(C3)C2C1=O (stereo unspecified)	-10.5%	–
COC(=O)C1=C(C)NC(COC(N)=O)=C(C(=O)OC(C)C)C1c1cccc(Cl)c1Cl (stereo unspecified)	–	23.9 µM (active)
C=CC(=O)OCCOc1ccccc1	-2.84%	–

SMILES	activity change, negative = cytotoxicity	Potency
CCCOC(C(=O)OC1CCN(C)CC1)(c1ccccc1)c1ccccc1	-21.5% [at 35.3 µM]	–
CCOC(=O)C1=C[C@]2(CC)CCCN3CCc4c(n1c1ccccc41)[C@@H]32	-9.91% [at 35.3 µM]	–
COc1cc2nc(N(C)CCCNC(=O)C3CCCO3)nc(N)c2cc1OC (stereo unspecified)	-5.03% [at 35.3 µM]	–
Clc1ccc(Cn2c(CN3CCCC3)nc3ccccc32)cc1	-23.7% [at 35.3 µM]	–
Cn1c(=O)cc(Oc2ccc(F)cc2F)c2cnc(NCC(C)(C)O)nc21	-2.56%	–
CCCNCC(O)COc1ccccc1C(=O)CCc1ccccc1 (stereo unspecified)	-18.4% [at 35.3 µM]	–
O=C(Nc1ccccc1)c1ccccc1O	-18.8%	–
CCCCC1=NC2(CCCC2)C(=O)N1Cc1ccc(-c2ccccc2-c2nn[nH]n2)cc1	0.324% [at 35.3 µM]	–
CN(C)C(=O)NC1(c2ccccc2)CCN(CC[C@@]2(c3ccc(F)c(F)c3)CN(C(=O)c3ccccc3)CCO2)CC1	-3.14%	–
CN1CCC(N(Cc2cccs2)c2ccccc2)CC1	-14.7% [at 35.3 µM]	–
CCN(CC)CCOC(=O)C(Cc1cccc2ccccc12)CC1CCCO1 (stereo unspecified)	-4.63% [at 35.3 µM]	–
CCOC(=O)NCCOc1ccc(Oc2ccccc2)cc1	-18.8%	–
CN(C)CCCN1c2ccccc2Sc2ccccc21	-25.1% [at 35.3 µM]	–
CN(C)c1ccc(C(c2ccccc2)c2ccc(N(C)C)cc2)cc1	-20.9%	–
COc1ccc(C(=O)c2ccc(OC)cc2O)c(O)c1	-16.8%	–
O=C1OC(CN2CCOCC2)CN1/N=C/c1ccc([N+](=O)[O-])o1 (stereo unspecified)	0.622% [at 35.3 µM]	–

Assay: qHTS RealTime-Glo MT Cell Viability Assay in HEK293 cells - 32 hour (AID 1224868); also: nearly all actives have a fitted effect of over 50% in size; also: potency is read from the fitted curve at half-maximal effect; as to activity change, negative = cytotoxic: top concentration of the series differs between compounds
Settings: RealTime-Glo luminescence; series mostly up to 76.8 µM; activity change, negative = cytotoxic: at the top concentration
In short: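 Cells + reagent dispensed (600 cells/well, HEK293) → 5 h at 37 C/5% CO2 → 23 nL compound in DMSO pinned → 40 h at 37 C → luminescence read at 0, 8, 16, 24, 32, 40 h.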

SMILES	activity change, negative = cytotoxic	Potency
OCCN1CCN(CCCN2c3ccccc3C=Cc3ccccc32)CC1	-29.2% [at 35.3 µM]	–
COc1ccc(C(=O)Nc2nc3ccccc3c(NCc3ccccc3)c2C#N)cc1	-15.5%	–
CCCCC/C=C\C/C=C\CCCCCCCC(=O)NC(C)c1ccccc1 (stereo unspecified)	-16.5% [at 35.3 µM]	–
Cc1c(N)cccc1[N+](=O)[O-]	-9.86%	–
CCCCCCCCCCCCCCOS(=O)(=O)O	-16.9%	–
CCCCCCCCCCCCCCCCOS(=O)(=O)O	-25.8% [at 35.3 µM]	–
CC(C)OC(=O)C(C)N(C(=O)c1ccccc1)c1ccc(F)c(Cl)c1 (stereo unspecified)	-29.5%	–
COC(=O)C1=C(C)NC(COC(N)=O)=C(C(=O)OC(C)C)C1c1cccc(Cl)c1Cl (stereo unspecified)	–	26.8 µM (active)
C=CC(=O)OCCOc1ccccc1	0.523%	–
CCCNCC(O)COc1ccccc1C(=O)CCc1ccccc1 (stereo unspecified)	–	2.39 µM (active)
CCCCC1=NC2(CCCC2)C(=O)N1Cc1ccc(-c2ccccc2-c2nn[nH]n2)cc1	-1.93% [at 35.3 µM]	–
CN1CCC(N(Cc2cccs2)c2ccccc2)CC1	-14.2% [at 35.3 µM]	–
CCOC(=O)NCCOc1ccc(Oc2ccccc2)cc1	–	21.9 µM (active)
CN(C)CCCN1c2ccccc2Sc2ccccc21	-20% [at 35.3 µM]	–
COc1ccc(C(=O)c2ccc(OC)cc2O)c(O)c1	–	27.7 µM (active)
CNCCCCOc1ccccc1Cc1ccccc1	–	23.9 µM (active)
O=C1OC(CN2CCOCC2)CN1/N=C/c1ccc([N+](=O)[O-])o1 (stereo unspecified)	1.93% [at 35.3 µM]	–

Assay: A CellTox Green Cytotoxicity Assay to monitor cytotoxicity in HEK293 cells - 0 hour (AID 1224869); also: nearly all actives have a fitted effect of over 50% in size
Settings: CellTox Green fluorescence; series mostly up to 76.8 µM; cytotoxicity: at the top concentration
In short: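 Each value comes from one timepoint of a single continuous run in which HEK293 cells with CellTox Green were exposed to compound for up to 40 h at 37 C, dye fluorescence rising with cell death.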

SMILES	cytotoxicity
CCOc1ccc(N)c([N+](=O)[O-])c1	-5.87%
CN1CCC(=C2c3ccccc3Sc3ccccc32)CC1	-3.32% [at 35.3 µM]
CCc1c(C(=O)NN2CCCCC2)nn(-c2ccc(Cl)cc2Cl)c1-c1ccc(Br)cc1	-4.36%
CCCCc1nc2cccnc2n1Cc1ccc(-c2ccccc2-c2nnn[nH]2)cc1	-6.49%
OCCN1CCN(CCCN2c3ccccc3C=Cc3ccccc32)CC1	-1.42% [at 35.3 µM]
CC(=O)c1ccc2c(c1)N(CCCN(C)C)c1ccccc1S2	2.98% [at 35.3 µM]
COc1ccc(C(=O)Nc2nc3ccccc3c(NCc3ccccc3)c2C#N)cc1	0.602%
CCCCC/C=C\C/C=C\CCCCCCCC(=O)NC(C)c1ccccc1 (stereo unspecified)	-10.4% [at 35.3 µM]
Cc1c(N)cccc1[N+](=O)[O-]	-5.45%
C[C@H](CCC(=O)O)[C@H]1CC[C@H]2[C@@H]3CC[C@@H]4C[C@H](O)CC[C@]4(C)[C@H]3C[C@H](O)[C@]12C	-2.81%
CCCCCCCCCCCCCCOS(=O)(=O)O	3.48%
CCCCCCCCCCCCCCCCOS(=O)(=O)O	3.51% [at 35.3 µM]
CCOC(=O)COC(=O)c1cc(Oc2ccc(C(F)(F)F)cc2Cl)ccc1[N+](=O)[O-]	-0.517%
CC(C)OC(=O)C(C)N(C(=O)c1ccccc1)c1ccc(F)c(Cl)c1 (stereo unspecified)	5.53%
CCCCCCCCCCCCCCCCCCOS(=O)(=O)O	1.39%
CNCCCN1c2ccccc2CCc2ccccc21	1.09% [at 35.3 µM]
CCCCC(CC)CN1C(=O)C2C3C=CC(C3)C2C1=O (stereo unspecified)	0.413%
COC(=O)C1=C(C)NC(COC(N)=O)=C(C(=O)OC(C)C)C1c1cccc(Cl)c1Cl (stereo unspecified)	2.53% [at 35.3 µM]

SMILES	cytotoxicity
C=CC(=O)OCCOc1ccccc1	-1.22%
CCCOC(C(=O)OC1CCN(C)CC1)(c1ccccc1)c1ccccc1	-1.3% [at 35.3 µM]
CCOC(=O)C1=C[C@]2(CC)CCCN3CCc4c(n1c1ccccc41)[C@@H]32	1.17% [at 35.3 µM]
COc1cc2nc(N(C)CCCNC(=O)C3CCCO3)nc(N)c2cc1OC (stereo unspecified)	-7.15% [at 35.3 µM]
Clc1ccc(Cn2c(CN3CCCC3)nc3ccccc32)cc1	1.85% [at 35.3 µM]
Cn1c(=O)cc(Oc2ccc(F)cc2F)c2cnc(NCC(C)(C)O)nc21	6.41%
CCCNCC(O)COc1ccccc1C(=O)CCc1ccccc1 (stereo unspecified)	3.72% [at 35.3 µM]
O=C(Nc1ccccc1)c1ccccc1O	5.19%
CCCCC1=NC2(CCCC2)C(=O)N1Cc1ccc(-c2ccccc2-c2nn[nH]n2)cc1	1.72% [at 35.3 µM]
CN(C)C(=O)NC1(c2ccccc2)CCN(CC[C@@]2(c3ccc(F)c(F)c3)CN(C(=O)c3ccccc3)CCO2)CC1	-2.5%
CCN(CC)CCOC(=O)C(Cc1cccc2ccccc12)CC1CCCO1 (stereo unspecified)	-1.33% [at 35.3 µM]
CCOC(=O)NCCOc1ccc(Oc2ccccc2)cc1	0.61%
CN(C)CCCN1c2ccccc2Sc2ccccc21	3.64% [at 35.3 µM]
CN(C)c1ccc(C(c2ccccc2)c2ccc(N(C)C)cc2)cc1	-6.7%
COc1ccc(C(=O)c2ccc(OC)cc2O)c(O)c1	5.4%
CNCCCCOc1ccccc1Cc1ccccc1	-4.86% [at 35.3 µM]
O=C1OC(CN2CCOCC2)CN1/N=C/c1ccc([N+](=O)[O-])o1 (stereo unspecified)	13.4% [at 35.3 µM]
